RORg inh – blocks mouse ROR gamma transcriptional activity; P51450; Drosophila S2 Gal4-RORgamma UAS-luciferase reporter, 20 h; Potency, µM (series often up to 53.6 µM), for inactives: top-dose activity change, negative = inhibition, actives largely listed as inhibitors; actives 5.4% (n = 310,000); further: potency means the concentration at half of the fitted maximal effect; on the % scale 0 is the no-effect control and ±100 the full control effect; nearly all actives have a fitted effect of over 60% in size
Target sequence (P51450 whole entry, looked up, the tested form may be a part): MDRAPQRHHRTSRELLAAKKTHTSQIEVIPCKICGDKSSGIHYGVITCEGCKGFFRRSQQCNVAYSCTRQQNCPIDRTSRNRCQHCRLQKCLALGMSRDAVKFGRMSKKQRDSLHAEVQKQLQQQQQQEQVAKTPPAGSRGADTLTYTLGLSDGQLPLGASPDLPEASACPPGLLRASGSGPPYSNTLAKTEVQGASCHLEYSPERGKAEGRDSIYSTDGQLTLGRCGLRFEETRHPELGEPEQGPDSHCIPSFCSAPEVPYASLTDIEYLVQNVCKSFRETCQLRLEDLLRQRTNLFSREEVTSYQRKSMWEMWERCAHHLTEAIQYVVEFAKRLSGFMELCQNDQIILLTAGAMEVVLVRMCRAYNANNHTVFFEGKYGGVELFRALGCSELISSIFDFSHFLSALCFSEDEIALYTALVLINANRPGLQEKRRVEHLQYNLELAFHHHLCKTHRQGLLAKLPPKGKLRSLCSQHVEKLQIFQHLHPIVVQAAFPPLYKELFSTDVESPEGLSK
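Stably transfected Drosophila Schneider cells are the test system, with ROR gamma fused to Gal4 and luciferase under UAS control; luminescence is read after 20 hr of 700 uM copper sulfate induction at ambient temperature.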
Giardia kill – kills Giardia lamblia; Giardia lamblia trophozoite viability; activity change, % at 7.66 µM, hits read low; actives 0.15% (n = 340,000); AID 540267; in the data active means activity change below about -80%; inconclusive means between about -30% and that limit;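 further: parasites exposed to compound for two days anaerobically before the ATP read; on the % scale 0 is the no-effect control and ±100 the full control effect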
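Luminescent ATP signal served as the viability read-out, measured 15-30 min after adding ATP detection reagent to trophozoites that had been incubated with compounds for 48 hrs at 37 deg C anaerobically at 100 cells/well.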
SW480 rerep – induces DNA re-replication in SW480 colon adenocarcinoma cells; SW480 DNA re-replication, Hoechst DNA content imaging, 48 h; Potency, µM (highest dose often 46.1 µM), inactives show at the top dose re-replication activation, actives largely listed as activators; actives 1.8% (n = 340,000); AID 624297; further: potency means the concentration at half of the fitted maximal effect; % of control where 0% means no effect; nearly all actives have a fitted effect of over 55% in size
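Image-based read-out: total Hoechst fluorescence of nuclei (405 nm excitation, 500-530 nm emission), with hits raising the fraction of high-intensity nuclei. SW480 colon cells incubated 48 hr with compounds at 37 C.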
Chronic BCR inh – blocks chronic active B-cell receptor signaling. ABC-DLBCL IkBa-CBG/CBR reporter, luminescence ratio, 4 h. Potency, µM (titrated, usually from 46.1 µM), for the others: at the highest dose activity change, negative = inhibition, most hits filed as inhibitors. actives 0.05% (n = 340,000). AID 493014; active means well fitted inhibition curve with a large enough effect in the signal ratio, with a control signal flat, not every such curve was filed as active; inconclusive means small, poorly fitted or top-dose-only effect, or effect the other way, or a change in a side signal; the % refers to the signal ratio;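 further: potency means the concentration at half of the fitted maximal effect; plate controls were basal doxycycline-induced cells for no effect and cells given 10 µM MG132 for full effect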
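Cell line TMD8 (human ABC DLBCL), stably expressing tet-inducible CBG68-IkBa fusion and CBR; IMDM/0.5% FBS; cpd up to 46 uM; dox induction, 4 h, 37C/5% CO2; dual luminescence; green/red ratio; MG132 control.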
Gal4-VP16 FLuc – inhibits Gal4-VP16 luciferase reporter, ROR gamma counter-screen. Potency, µM (series often up to 53.6 µM), for the others: top-dose activity, negative = inhibition, actives largely listed as inhibitors. actives 3.5% (n = 310,000). AID 2546. Drosophila S2 Gal4-VP16 UAS-luciferase, luminescence, 20 h;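 further: Gal4-VP16 expression switched on by copper sulfate through the metallothionein promoter; potency means the concentration at half of the fitted maximal effect; on the % scale 0 is the no-effect control and ±100 the full control effect; nearly all actives have a fitted effect of over 50% in size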
MCF10A rerep – inducers of DNA re-replication in MCF 10A breast cells. MCF 10A DNA re-replication, Hoechst nuclear intensity, 48 h. Potency, µM (highest dose often 46.1 µM), for inactives: at the highest dose activity, positive = re-replication, actives largely listed as activators. actives 2.9% (n = 350,000). AID 624296; further: potency means the concentration at half of the fitted maximal effect; % of control where 0% means no effect; nearly all actives have a fitted effect of over 50% in size
Starred values were filed as active, the others as inactive; ? = inconclusive; . = no result given; ! = repeats disagree; [ ] = remark or other dose. The list is not random: actives were taken first. Their share in the collection is about 8.3%. Unless noted, the call rests on the fitted dose curve; in most records, active means well fitted curve in the direction sought with a large enough effect; inconclusive means small, poorly fitted or top-dose-only effect, or another doubt; inactive means no such curve, though single readings can be large; an effect the other way counts as inactive or inconclusive.

SMILES	RORg inh	Giardia kill	SW480 rerep	Chronic BCR inh	Gal4-VP16 FLuc	MCF10A rerep
Cc1cc(C(=O)CN2c3cccc4cccc(c34)S2(=O)=O)c(C)n1C	.	3	3.3µM*	?	.	3.7µM*
COCCn1c(N)c(N(Cc2ccccc2)C(=O)c2cc3ccccc3o2)c(=O)[nH]c1=O	-1%	0	-5%	-21%	-3%	?
O=C(N/N=C/c1ccccn1)c1cc(-c2ccc(Cl)s2)[nH]n1	?	-5	21%	1%	-7%	30%
O=S(=O)(Nc1ccccc1)c1ccc(NS(=O)(=O)c2c(F)cccc2F)cc1	0%	0	-4%	1%	-15%	20%
NC(=O)c1c(N)sc(=S)n1-c1ccccc1	10%	36	-1%[9.22 µM]	3%	2%	6.5µM*
COc1cc(N2Cc3ccccc3C2)ccc1C=O	0.35µM*	-18	-4%	1%	0.4µM*	-3%
COc1ccc(CNC(=O)CSc2ncn[nH]2)cc1OC	-5%	-14	-9%	5%	-15%	-5%
O=C1O[C@H](CN2CCOCC2)CN1/N=C\c1ccc([N+](=O)[O-])o1	-23%[16.9 µM]	.	10%[20.6 µM]	.	27%[17 µM]	1%[20.6 µM]
Cn1c(=O)c2nc3ccccc3nc2n(C)c1=O	11%	-1	-55%	-1%	-5%	0.73µM*
CCCc1nc2oc3c(NCCN(C)C)ncnc3c2c2c1CCCC2	-26%	-12	?	?	-16%	?
Cc1cc(C)c(C(=O)N2CCCC(CNC(=O)C3(c4ccc(Cl)cc4)CC3)C2)c(=O)[nH]1 (stereo not drawn)	-5%	-20	-3%	?	-4%	12%
Cc1[nH]c2ccc(C(=O)OC(C)C(=O)NCc3ccccc3)cc2c1C (stereo not drawn)	.	-9	?	-12%	.	15µM*
Cc1nn(-c2ccc(F)cc2)c(Cl)c1/C=C(\CCC(=O)O)c1nc2ccccc2s1	3%	0	-2%	0%	-6%	18µM*
CCN(C(N)=S)c1ccccc1	11µM*	24	-6%	-5%	-14%	-3%
Cc1ccc(/C=C/C(=O)NC(=S)N2CCN(c3ccc(F)cc3)CC2)cc1	?	-14	-7%	8%	-8%	5%
CC(C)CSc1n[nH]c(=S)s1	10µM*	-14	1%	5%	-10%	-2%
O=C(NC(=S)N1CCN(Cc2ccccc2)CC1)c1ccco1	0.89µM*	11	-10%	?	3.5µM*	0%
Cc1ccc(NC(=O)c2ccc(COc3ccccc3[N+](=O)[O-])o2)nc1	.	11	-5%	?	.	16%
COc1ccc2c(C#N)c3ccccn3c2c1	23%	2	?	10%	3%	23µM*
Cc1ccc(C)c(NC(=S)NCCc2c[nH]c3ccccc23)c1	1.3µM*	-2	?	6%	11µM*	1%
CCn1c(=O)c(C(=O)NNC(=O)c2ccccc2Br)c(O)c2ccccc21	?	15	-8%	?	?	-3%
CCn1c(SCC(=O)NC2CC2)nnc1C(C)Oc1ccccc1 (stereo not drawn)	-45%	57	21µM*	-3%	0%	2%
Cc1cccnc1NC(=O)c1ccc(Cl)c(S(=O)(=O)N2CCCC2)c1	-25%	?	5%	8%	-10%	-1%
CCn1c(CNC(=O)c2ccc(Cl)cc2)nnc1SCC(=O)NC1=NCCS1	-2%	9	0%	12%	1%	-1%
CN(Cc1c(C(=O)N/N=C/c2cccc(O)c2)nnn1-c1nonc1N)c1ccccc1	11%	-7	2%	?	6%	1%
SMILES	RORg inh	Giardia kill	SW480 rerep	Chronic BCR inh	Gal4-VP16 FLuc	MCF10A rerep
COc1cccc(/C=c2\s/c(=C/C(=O)c3ccc(C)cc3)[nH]c2=O)c1OC	-1%	-18	-4%	0%	-5%	14%
C=CCN(C(=O)c1csnn1)C(C(=O)NCc1ccc(F)cc1)c1ccccc1F (stereo not drawn)	9%	-12	-2%	0%	17%	23%
COC(=O)c1ccccc1NC(=S)NC(=O)C1CCCCC1	13µM*	-4	-3%	1%	?	10%
Fc1ccc(NC(=S)NC2CC3CCCC(C2)N3Cc2cccs2)cc1 (stereo not drawn)	10µM*	-5	-6%	-5%	?	-8%
Cc1ccc(S(=O)(=O)N(C)Cc2ccc(C(=O)NN=C(CC(C)C)CC(C)C)cc2)cc1	10µM*	-2	?	6%	?	16%
CC1=CC(C)(C)NC(=S)N1c1ccc(C)cc1	1.6µM*	4	9%	-9%	3.5µM*	-4%
O=C(Nc1ccccc1)Nc1ccc(Cl)c([N+](=O)[O-])c1	?	-9	?	?	?	15µM*
CCNC(=S)Nc1cc(OCC)c(NC(=O)c2cccs2)cc1OCC	11µM*	-15	-4%	?	?	13%
O=C(COC(=O)Cc1ccccc1[N+](=O)[O-])Nc1nnc(-c2ccccc2)o1	.	26	-12%	-16%	.	18µM*
c1ccc(C2OCC3(CO2)COC(c2ccccc2)OC3)cc1 (stereo not drawn)	20%	-7	0%	?	-1%	23%
CN1/C(=C\P(=O)(N(C)C)N(C)C)C(C)(C)c2ccccc21	-39%	-6	?	0%	7.9µM*	3%
NC(=O)CC(NC(=O)c1ccc(Br)cc1)c1ccc(N2CCCCCCC2)c([N+](=O)[O-])c1 (stereo not drawn)	-21%	45	-19%	?	?	25%
CCOC(=O)N1CCC(NC(=O)CSCc2nc(-c3ccc(OCC)cc3)oc2C)CC1	4%	?	0%	?	-4%	14%
O=C(COc1ccccc1Cl)NC(=S)Nc1cccc(NC(=O)c2ccccc2Cl)c1	-17%	8	-1%	?	-6%	-2%
CC(C)C(C(=O)NC1=NCCS1)c1ccc(Cl)cc1 (stereo not drawn)	4.5µM*	3	8%	1%	?	-3%
COc1ccc(/C=C2/CCCC(C(=O)C(F)(F)F)=C2O)cc1OC	18µM*	-22	11%	?	?	?
CCCNc1nc(C)cc(-c2cc(-c3ccccc3)on2)n1	-25%	-9	-34%	?	-20%	61%
CC1(C)Cc2nc3sc4c(NCCO)ncnc4c3cc2CS1	4µM*	-6	-16%	12%	?	-1%
O=C(NCc1cccc(C(F)(F)F)c1)C1CC(c2ccccc2C(F)(F)F)=NO1 (stereo not drawn)	30%	-4	?	-13%	0%	23µM*
O=C(CCc1ccccc1)Nc1ccc2c(c1)C(=O)OC2	?	0	-1%	?	23%	-5%
O=C1/C(=C/c2ccncc2)CCc2ccccc21	?	-11	21µM*	?	2%	?

Screening data from PubChem BioAssay.
